This is part of a sample that, as a whole, favours compounds with a hit. Of some 83,000 tested, about 20% had one in any assay.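 The endpoint reported here, percent growth, reads 100 for growth as untreated, 0 for no net growth and -100 for all cells dead.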 Activity calls are given as the source filed them. How the source made its calls: active means growth percent below 10; inactive means the rest.
Experiments:
Assay in all cases: NCI-60 one-dose screen, 48 h (100 = growth as untreated, 0 = no growth, -100 = all killed)
DU-145 prostate = conditions: 10 µM unless noted
K-562 leukemia = conditions: 10 µM unless noted
MALME-3M melanoma = conditions: 10 µM unless noted
MDA-MB-231 breast = conditions: 10 µM unless noted
RXF 393 renal = conditions: 10 µM unless noted
SF-268 CNS = conditions: 10 µM unless noted
SF-295 CNS = conditions: 10 µM unless noted
SF-539 CNS = conditions: 10 µM unless noted
UACC-257 melanoma = conditions: 10 µM
M14 melanoma = conditions: 10 µM unless noted
HCT-15 colon = conditions: 10 µM unless noted
HT29 colon = conditions: 10 µM unless noted
SNB-75 CNS = conditions: 10 µM unless noted
SNB-19 CNS = conditions: 10 µM unless noted
U251 CNS = conditions: 10 µM unless noted
PC-3 prostate = conditions: 10 µM unless noted
SK-MEL-5 melanoma = conditions: 10 µM unless noted
UACC-62 melanoma = conditions: 10 µM unless noted
LOX IMVI melanoma = conditions: 10 µM unless noted
SK-MEL-28 melanoma = conditions: 10 µM unless noted

Measured: growth

COc1ccccc1CNCCCN1C(=O)c2ccc3c4c(ccc(c24)C1=O)C(=O)N(CCCNCCCCNCCCCN)C3=O
inactive: RXF 393 renal 22.6% | SF-539 CNS 11% | HCT-15 colon 30.6%
active: DU-145 prostate 9.88% | K-562 leukemia 7.51% | MALME-3M melanoma -83.9% | MDA-MB-231 breast 8.05% | SF-268 CNS 4.92% | SF-295 CNS 2.29% | UACC-257 melanoma -56.2% | M14 melanoma -5.69% | HT29 colon 1.62% | SNB-75 CNS -37.8% | SNB-19 CNS 4.86% | U251 CNS 0.458% | PC-3 prostate -12.5% | SK-MEL-5 melanoma -85% | UACC-62 melanoma -75% | LOX IMVI melanoma -3.52% | SK-MEL-28 melanoma -13.9%

CNC(=O)Cc1nc(-c2cccc(NS(=O)(=O)c3c(F)cccc3F)c2F)c(-c2ccnc(Nc3ccccc3)n2)s1
active: MALME-3M melanoma 0.396% | MDA-MB-231 breast -14.3% | RXF 393 renal -6.63% | UACC-257 melanoma 7.77% | M14 melanoma 2.35% | HT29 colon 6.8% | UACC-62 melanoma 5.51% | LOX IMVI melanoma 9.18%
inactive: DU-145 prostate 79.5% | K-562 leukemia 20.5% | SF-268 CNS 54.9% | SF-295 CNS 101% | SF-539 CNS 68.9% | HCT-15 colon 72.1% | SNB-75 CNS 58.2% | SNB-19 CNS 75.4% | U251 CNS 86.6% | PC-3 prostate 81.8% | SK-MEL-5 melanoma 63.2% | SK-MEL-28 melanoma 15.2%

O=C(O)c1ccc(-n2c(=O)c3ccccc3c3ccccc3c2=O)cc1
inactive: DU-145 prostate 113% | K-562 leukemia 103% | MALME-3M melanoma 109% | MDA-MB-231 breast 106% | RXF 393 renal 108% | SF-268 CNS 99.5% | SF-295 CNS 92.7% | SF-539 CNS 97.1% | UACC-257 melanoma 102% | M14 melanoma 117% | HCT-15 colon 104% | HT29 colon 98.5% | SNB-75 CNS 92.9% | SNB-19 CNS 104% | U251 CNS 102% | SK-MEL-5 melanoma 104% | UACC-62 melanoma 105% | LOX IMVI melanoma 103% | SK-MEL-28 melanoma 113%

COc1cccc(/C=C/C(=O)c2sc(Nc3ccc(O)cc3)nc2C)c1
inactive: DU-145 prostate 94.9% | K-562 leukemia 79.1% | MALME-3M melanoma 95% | MDA-MB-231 breast 105% | RXF 393 renal 84.6% | SF-268 CNS 61.2% | SF-295 CNS 104% | SF-539 CNS 74.5% | UACC-257 melanoma 85% | M14 melanoma 95.4% | HCT-15 colon 83.7% | HT29 colon 82% | SNB-75 CNS 84.1% | SNB-19 CNS 95.1% | U251 CNS 89.6% | SK-MEL-5 melanoma 95.4% | UACC-62 melanoma 94.4% | LOX IMVI melanoma 87.5% | SK-MEL-28 melanoma 102%

COc1cc(OC)c(C(=O)/C=C/c2ccc(C(F)(F)F)cc2)c(OC)c1
inactive: DU-145 prostate 11.9% | K-562 leukemia 32.3% | MALME-3M melanoma 75.3% | MDA-MB-231 breast 59.7% | RXF 393 renal 41.1% | SF-268 CNS 55.9% | SF-295 CNS 69.9% | SF-539 CNS 68.7% | UACC-257 melanoma 62.5% | M14 melanoma 59% | HCT-15 colon 29.4% | HT29 colon 26.9% | SNB-75 CNS 30% | SNB-19 CNS 57.5% | U251 CNS 46.2% | PC-3 prostate 54.5% | SK-MEL-5 melanoma 62.2% | UACC-62 melanoma 48.2% | LOX IMVI melanoma 32.4% | SK-MEL-28 melanoma 67.4%

COc1ccc(-c2nc(-c3nc4ccc(F)cc4[nH]3)cc3c2[nH]c2ccccc23)cc1
inactive: DU-145 prostate 25.6% | K-562 leukemia 20.3% | MALME-3M melanoma 39.1% | MDA-MB-231 breast 43.6% | RXF 393 renal 56.5% | SF-268 CNS 41.3% | SF-295 CNS 55.5% | SF-539 CNS 69.1% | M14 melanoma 36% | HCT-15 colon 36.1% | HT29 colon 32.8% | SNB-75 CNS 60.8% | SNB-19 CNS 62.3% | U251 CNS 29.4% | PC-3 prostate 27.6% | SK-MEL-5 melanoma 51.1% | UACC-62 melanoma 41.4% | SK-MEL-28 melanoma 57.4%
active: UACC-257 melanoma 9.58%

COc1cc(OC)c(C(=O)/C=C/c2cccc(C(F)(F)F)c2)c(OC)c1
active: RXF 393 renal -12.9% | SF-539 CNS -0.21% | M14 melanoma 9.53% | HCT-15 colon 6.82% | HT29 colon 3.81% | U251 CNS 9.44% | UACC-62 melanoma -12.1% | LOX IMVI melanoma -16.7%
inactive: DU-145 prostate 11.6% | K-562 leukemia 11.8% | MALME-3M melanoma 51.4% | MDA-MB-231 breast 20.7% | SF-268 CNS 14.7% | SF-295 CNS 17.4% | UACC-257 melanoma 31.3% | SNB-75 CNS 19.2% | SNB-19 CNS 14.2% | SK-MEL-5 melanoma 13.2% | SK-MEL-28 melanoma 39.1%

CCOC(=O)C(Cc1ccccc1)n1c(O)c(C=Nc2ccc(C(=O)OCCN(CC)CC)cc2)sc1=O (stereo not given)
active: M14 melanoma -36.1%
inactive: DU-145 prostate 106% | K-562 leukemia 89.3% | MALME-3M melanoma 90.1% | MDA-MB-231 breast 89.3% | RXF 393 renal 84.7% | SF-268 CNS 97.2% | SF-295 CNS 104% | SF-539 CNS 86.5% | UACC-257 melanoma 77.4% | HCT-15 colon 89.4% | HT29 colon 62.4% | SNB-75 CNS 99.7% | SNB-19 CNS 95.3% | U251 CNS 96.3% | PC-3 prostate 72.8% | SK-MEL-5 melanoma 88.7% | UACC-62 melanoma 97.7% | SK-MEL-28 melanoma 93.1%

From PubChem BioAssay (NCI)
